From PubChem BioAssay come the findings set out here.

Assay [1] can be described thus: yeast TOR pathway RPL19A-GFP modulators, primary screen, cell-based, S. cerevisiae, multiplex flow cytometry (AID 1862; in the data active = percent of DMSO control GFP below about 86%;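 note: lower values mimic rapamycin by blocking the RPL19A rise seen in DMSO cells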). The conditions noted are these: S. cerevisiae RPL19A-GFP strain, flow cytometry fluorescence, 3 h; at 10 µM; stronger effect = lower value.
A short description of assay [2]: modulators of MEP2-GFP levels in yeast, primary screen, S. cerevisiae, multiplex flow cytometry (AID 1867;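 active = GFP response, as percent of the DMSO control, above the screen-wide mean plus 3 SD, about 139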;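 note: median GFP channel fluorescence of barcode-gated MEP2-GFP cells measured by flow cytometry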). The conditions noted are these: S. cerevisiae MEP2-GFP strain, 3 h, at 10 µM, stronger effect = higher value, 100% means same as DMSO wells.
Assay [3] is described as follows: modulators of CIT2-GFP expression in yeast, primary screen, S. cerevisiae, GFP fusion, multiplex flow cytometry (AID 1870).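 Note: barcoded CIT2-GFP strain pooled with four other GFP strains with rapamycin as positive control; median GFP fluorescence per well over plate mean of DMSO wells so 100% = DMSO.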 The conditions noted are these: 3 h, at 10 µM, stronger effect = higher value.
Assay [4] in a line: modulators of LAP4-GFP expression in yeast, primary screen, S. cerevisiae, multiplex flow cytometry (AID 1873;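 active = GFP signal, as percent of the solvent control, above the screen mean plus 3 SD, about 149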). The conditions noted are these: 3 h, at 10 µM, stronger effect = higher value. A general note: Flow cytometry measures light scatter and fluorescence of single cells or particles in a stream.
Assay [5] in a line: modulators of AGP1-GFP expression in yeast TOR pathway, primary screen, cell-based, multiplex flow cytometry, S. cerevisiae (AID 1887;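 active = GFP signal above the screen-wide mean plus 3 SD, that is over about 124.5% of the solvent control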;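 note: AGP1-GFP fusion strain of S. cerevisiae within a five-strain barcoded multiplex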). The conditions noted are these: 3 h, at 10 µM, stronger effect = higher value.
Assay [6] in a line: inhibitors of CD8+ T cell-vesicle binding, pilot screen, LFA-1/ICAM-1 modulator project, MLPCN validation set, flow cytometry (AID 2523;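 active = response below a set limit, under 55% cells CD8-positive and vesicle-bound, and CD8 cells' 90th-percentile brightness under 279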;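 for vesicle binding response: mean PE anti-B7-1 fluorescence of CD8+ cells relative to row control; 100% = QL9-loaded vesicles with DMSO vehicle in the same plate row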). The following applies: 2C mouse CD8+ T cells, at 7 µM, stronger effect = lower value; double positive events: measured here: CD8+/vesicle+ event percentage.
The target in assay [7] is Integrin beta-1 (Homo sapiens) + Integrin alpha-4 (Homo sapiens) (UniProt P13612+P05556). The assay can be described thus: inhibition of HUTS-21 binding to VLA-4, pilot screen, VLA-4 allosteric modulator project, U937 cells, HUTS-21 mAb, flow cytometry, validation set (AID 2674;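 active = inhibition above 50%, about 3 SD of the validation set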;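 note: antibody binding induced by the VLA-4 ligand LDV present at three times its Kd; 0% = LDV ligand with antibody and no compound and 100% = antibody without LDV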). The following applies: HUTS-21 LIBS mAb binding, at 6.7 µM, stronger effect = higher value, binding induced by LDV ligand.
Chain of Integrin beta-1 (Homo sapiens) + Integrin alpha-4 (Homo sapiens) (P05556 whole entry, looked up): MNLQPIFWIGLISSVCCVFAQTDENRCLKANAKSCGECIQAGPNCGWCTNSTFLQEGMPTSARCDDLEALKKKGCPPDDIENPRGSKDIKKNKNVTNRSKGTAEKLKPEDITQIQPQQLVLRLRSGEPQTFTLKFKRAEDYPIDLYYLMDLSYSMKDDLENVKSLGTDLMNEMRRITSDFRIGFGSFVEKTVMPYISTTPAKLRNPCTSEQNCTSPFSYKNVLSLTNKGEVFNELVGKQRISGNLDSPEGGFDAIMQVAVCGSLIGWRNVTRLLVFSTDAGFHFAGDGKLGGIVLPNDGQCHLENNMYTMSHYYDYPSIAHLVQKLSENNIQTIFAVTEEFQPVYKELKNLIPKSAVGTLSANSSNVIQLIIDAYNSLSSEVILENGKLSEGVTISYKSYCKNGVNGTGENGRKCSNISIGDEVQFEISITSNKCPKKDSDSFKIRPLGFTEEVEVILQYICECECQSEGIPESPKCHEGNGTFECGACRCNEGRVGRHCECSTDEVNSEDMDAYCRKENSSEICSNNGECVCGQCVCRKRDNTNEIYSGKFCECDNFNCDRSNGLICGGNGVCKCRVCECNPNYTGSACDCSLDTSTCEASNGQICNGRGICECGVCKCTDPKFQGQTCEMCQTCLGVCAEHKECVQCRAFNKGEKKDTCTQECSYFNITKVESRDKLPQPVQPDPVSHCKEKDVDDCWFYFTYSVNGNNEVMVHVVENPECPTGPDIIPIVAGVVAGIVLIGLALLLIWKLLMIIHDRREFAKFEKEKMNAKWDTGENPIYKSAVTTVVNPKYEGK
Chain of Integrin beta-1 (Homo sapiens) + Integrin alpha-4 (Homo sapiens) (P13612 whole entry, looked up): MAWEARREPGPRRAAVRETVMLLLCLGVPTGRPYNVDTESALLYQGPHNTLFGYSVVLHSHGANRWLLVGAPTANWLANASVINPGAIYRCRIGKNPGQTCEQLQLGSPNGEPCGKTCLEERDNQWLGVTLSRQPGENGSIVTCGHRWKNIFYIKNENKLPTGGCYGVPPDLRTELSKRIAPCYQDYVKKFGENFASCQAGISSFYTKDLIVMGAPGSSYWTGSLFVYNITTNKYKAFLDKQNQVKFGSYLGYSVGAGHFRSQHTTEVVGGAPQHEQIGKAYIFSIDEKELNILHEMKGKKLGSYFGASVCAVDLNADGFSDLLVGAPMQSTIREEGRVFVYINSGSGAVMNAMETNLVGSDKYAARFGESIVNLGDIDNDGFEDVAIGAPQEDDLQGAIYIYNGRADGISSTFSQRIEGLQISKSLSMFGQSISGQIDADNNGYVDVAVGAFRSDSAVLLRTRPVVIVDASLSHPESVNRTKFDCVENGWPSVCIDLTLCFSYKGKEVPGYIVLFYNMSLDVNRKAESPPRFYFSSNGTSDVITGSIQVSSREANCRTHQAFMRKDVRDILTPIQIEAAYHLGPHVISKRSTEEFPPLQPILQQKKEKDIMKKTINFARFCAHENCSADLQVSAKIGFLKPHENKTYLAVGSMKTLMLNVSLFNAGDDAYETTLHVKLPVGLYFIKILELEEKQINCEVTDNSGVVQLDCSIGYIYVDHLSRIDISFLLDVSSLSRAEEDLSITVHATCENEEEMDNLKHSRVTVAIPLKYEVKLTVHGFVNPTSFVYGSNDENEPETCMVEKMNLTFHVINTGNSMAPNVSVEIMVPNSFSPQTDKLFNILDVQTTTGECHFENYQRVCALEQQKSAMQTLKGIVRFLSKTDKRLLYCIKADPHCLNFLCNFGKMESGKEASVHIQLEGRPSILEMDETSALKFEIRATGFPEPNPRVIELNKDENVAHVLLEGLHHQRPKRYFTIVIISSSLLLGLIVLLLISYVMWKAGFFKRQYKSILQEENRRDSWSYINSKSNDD

The nature of assay [8]: superoxide lowering in aged yeast cells, pilot screen, validation compound set (AID 2706;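 active = superoxide response below 65% of plate, a cut near 3 SD across the whole screen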;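 note: yeast exposed to compound for one week at 30 degrees C before staining; 100% = mean of all compound wells on the same plate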). The following applies: S. cerevisiae aging, superoxide DHE fluorescence; at 10 µM, stronger effect = lower value.
The target of assay [9] is Beta-adrenergic receptor kinase 1 (Homo sapiens) (UniProt P25098). The assay can be described thus: GRK2 binders displacing RNA aptamer, biochemical, validation, human GRK2, bead flow cytometry (AID 488806;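 active = aptamer binding inhibition above 30%, about 3 SD of noise from non-fluorescent compounds; inactive = inhibition at or below 30%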). The conditions noted are these: bead-bound GRK2, FAM-aptamer displacement, at 10 µM, stronger effect = higher value.
Chain of Beta-adrenergic receptor kinase 1 (Homo sapiens) (P25098 whole entry, looked up): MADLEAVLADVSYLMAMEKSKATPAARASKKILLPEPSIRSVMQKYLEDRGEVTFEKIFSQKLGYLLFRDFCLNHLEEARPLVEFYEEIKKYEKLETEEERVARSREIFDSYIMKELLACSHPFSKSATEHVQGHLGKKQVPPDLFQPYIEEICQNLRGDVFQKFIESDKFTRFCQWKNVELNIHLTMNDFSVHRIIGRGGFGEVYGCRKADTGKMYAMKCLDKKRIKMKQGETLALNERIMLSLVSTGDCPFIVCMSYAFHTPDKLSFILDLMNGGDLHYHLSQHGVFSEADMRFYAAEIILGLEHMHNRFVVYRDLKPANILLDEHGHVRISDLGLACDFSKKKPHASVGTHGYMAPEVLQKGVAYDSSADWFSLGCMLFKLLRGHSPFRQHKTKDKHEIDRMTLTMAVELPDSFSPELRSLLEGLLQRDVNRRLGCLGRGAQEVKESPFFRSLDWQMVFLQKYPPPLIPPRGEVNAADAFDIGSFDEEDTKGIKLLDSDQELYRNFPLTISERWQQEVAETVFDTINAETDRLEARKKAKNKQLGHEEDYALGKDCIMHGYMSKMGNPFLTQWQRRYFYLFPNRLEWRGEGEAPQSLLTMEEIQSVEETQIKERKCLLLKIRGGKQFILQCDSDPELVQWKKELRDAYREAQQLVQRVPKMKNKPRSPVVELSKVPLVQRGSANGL
Assay [10] concerns the target Beta-2 adrenergic receptor (Homo sapiens) (UniProt P07550). The assay can be described thus: beta2AR agonists driving receptor internalization, pilot screen, cell-based, FAP fluorogen, flow cytometry, validation set (AID 504459;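 active = percent response above 42, roughly 3 SD of non-fluorescent test compounds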;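 note: agonist-driven loss of surface beta2AR via internalization measured by FAP dye flow cytometry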). The conditions noted are these: Am2.2-beta2AR cells, FAP surface receptor flow cytometry; at 10 µM; stronger effect = higher value.
Assay [11] has as its target AP-2 complex subunit beta (Homo sapiens) (UniProt P63010). The assay can be described thus: inhibitors of arrestin peptide binding to AP2, pilot screen, biochemical, validation set, GST-AP2 beads, flow cytometry (AID 504541;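 active = inhibition above 54%, about 3 SD of non-fluorescent compounds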;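 note: AP2 carries R879A mutation and is captured from E. coli lysate; bead-bound FITC arrestin peptide fluorescence measuring arrestin peptide binding to AP2; 0% = DMSO wells and 100% = excess unlabeled arrestin peptide control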). The conditions noted are these: FITC arrestin peptide, at 10 µM, stronger effect = higher value, AP2 beta2 appendage fragment, R879A mutant.
Assay [12] can be described thus: yeast V-ATPase proton transport modulators, S. cerevisiae, pHLuorin, HTS validation (AID 504600; in the data active = response above about 15%;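 note: plate controls were DMSO for no effect and reference compound for full effect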). The conditions noted are these: S. cerevisiae pHLuorin cytosolic pH, at 10 µM, stronger effect = higher value.
For assay [13], the system named is anti-desmoglein-3 scFv antibody binding to human DSG3. The assay can be described thus: inhibitors of anti-DSG3 scFv binding to DSG3, pilot screen, biochemical, validation compound set, bead-based, flow cytometry (AID 588368;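 active = binding below the plate cutoff, the plate median minus 3 SD, with a reading above zero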;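 note: signal is the median channel fluorescence of bead-bound GFP antibody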). The conditions noted are these: Protein G beads, DSG3-Fc, scFv-GFP binding, at 10 µM, stronger effect = lower value.
Assay [14] in a line: inhibitors of fungal efflux pumps CDR1, CDR2, MDR1, pilot screen, validation compound set, multiplex, phenotypic (AID 588506;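 active = efflux inhibition above 0.42, the validation set average plus 4 SD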;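 note: Nile Red retained in cells so higher fluorescence means more efflux inhibition; 0 = negative control wells and 1 = enniatin B 25 µM full block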). The conditions noted are these: S. cerevisiae pump-expressing triplex, Nile Red efflux flow cytometry; at 10 µM; stronger effect = higher value; the pumps come from Candida albicans.
Assay [15] has as its target ATP-binding cassette sub-family B member 6 (Homo sapiens) (UniProt Q9NP58). The assay can be described thus: ABCB6 transporter inhibitors, pilot screen, K562-ABCB6 cells, flow cytometry, validation set (AID 588550;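 active = inhibition above the screen-wide mean plus 3 SD, about 51%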;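 note: 0% = DMSO wells and 100% = benzethonium chloride 70 µM positive control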). The following applies: K562-ABCB6 porphyrin accumulation, 1 h, at 10 µM, stronger effect = higher value.
A short description of assay [16]: promoters of myeloid differentiation in arrested cells, primary screen, cell-based, GFP/MAC1 double positive, flow cytometry, validation set (AID 588685;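 active = differentiation response of at least 50%, scaled between solvent and reference control, from cells with both markers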;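 note: compound exposure lasts four days before antibody staining and flow analysis; 0% = DMSO wells and 100% = 5 µM fulvestrant positive control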). The following applies: ER-HoxA9 marrow cells, stronger effect = higher value, normalized: vehicle 0, fulvestrant 100.
Assay [17] can be described thus: RPL19A-GFP modulators, yeast TOR pathway, confirmation, cell-based, S. cerevisiae, flow cytometry, cherry picks, mother/daughter gates (AID 2270;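 active = GFP response below 50% of the DMSO control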). The following applies: S. cerevisiae RPL19A-GFP strain, 3 h, at 10 µM, stronger effect = lower value, 100 = same GFP as DMSO wells.
Assay [18] in a line: LAP4-GFP expression modulators in yeast, confirmation, cell-based, cherry picks, flow cytometry, mother/daughter gates (AID 2271;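 active = GFP response above 150% of the DMSO control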;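 note: ratio of sample to DMSO plate mean so 100% equals DMSO level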). The conditions noted are these: S. cerevisiae LAP4-GFP strain, 3 h, at 10 µM, stronger effect = higher value, 100 means same as DMSO control.
Assay [19] can be described thus: modulators of MEP2-GFP levels in yeast, confirmation, S. cerevisiae, flow cytometry GFP, cherry picks (AID 2272;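 active = GFP response above 150% of the DMSO control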;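 note: ratio of well signal to plate DMSO mean so 100% equals DMSO level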). The following applies: S. cerevisiae MEP2-GFP strain, 3 h, at 10 µM, stronger effect = higher value.
Assay [20] in a line: modulators of CIT2-GFP expression in yeast, confirmation, S. cerevisiae, GFP fusion, cherry picks, mother/daughter gates (AID 2274;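 active = GFP response above 150% of the DMSO level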). The following applies: S. cerevisiae CIT2-GFP strain, flow cytometry, 3 h, at 10 µM, stronger effect = higher value.
Where [21] appears, read: measured here: daughter cell gate.
The mark [22] stands for this setting: measured here: mother cell gate.

Each structure is given as a SMILES string. Results filed as inconclusive are left out. Calls of active or inactive are those of the source.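 Rule for the calls, unless noted: active = percent response above a set limit, the screen-wide mean plus 3 SD (cut at about 130% in these data); inactive = the rest.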

Chain of Beta-2 adrenergic receptor (Homo sapiens) (P07550 whole entry, looked up): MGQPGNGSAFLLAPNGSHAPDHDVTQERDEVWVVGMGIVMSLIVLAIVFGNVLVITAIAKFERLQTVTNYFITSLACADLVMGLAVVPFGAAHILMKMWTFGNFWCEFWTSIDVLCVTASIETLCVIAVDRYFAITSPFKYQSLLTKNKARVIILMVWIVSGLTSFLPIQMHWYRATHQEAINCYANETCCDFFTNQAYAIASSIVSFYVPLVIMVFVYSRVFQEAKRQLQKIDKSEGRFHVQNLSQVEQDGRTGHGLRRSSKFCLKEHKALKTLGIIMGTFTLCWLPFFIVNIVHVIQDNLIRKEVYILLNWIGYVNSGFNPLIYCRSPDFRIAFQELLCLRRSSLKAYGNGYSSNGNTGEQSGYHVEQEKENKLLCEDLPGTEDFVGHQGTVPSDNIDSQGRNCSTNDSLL
Chain of AP-2 complex subunit beta (Homo sapiens) (P63010 whole entry, looked up, the tested form may be a part, one chain of several): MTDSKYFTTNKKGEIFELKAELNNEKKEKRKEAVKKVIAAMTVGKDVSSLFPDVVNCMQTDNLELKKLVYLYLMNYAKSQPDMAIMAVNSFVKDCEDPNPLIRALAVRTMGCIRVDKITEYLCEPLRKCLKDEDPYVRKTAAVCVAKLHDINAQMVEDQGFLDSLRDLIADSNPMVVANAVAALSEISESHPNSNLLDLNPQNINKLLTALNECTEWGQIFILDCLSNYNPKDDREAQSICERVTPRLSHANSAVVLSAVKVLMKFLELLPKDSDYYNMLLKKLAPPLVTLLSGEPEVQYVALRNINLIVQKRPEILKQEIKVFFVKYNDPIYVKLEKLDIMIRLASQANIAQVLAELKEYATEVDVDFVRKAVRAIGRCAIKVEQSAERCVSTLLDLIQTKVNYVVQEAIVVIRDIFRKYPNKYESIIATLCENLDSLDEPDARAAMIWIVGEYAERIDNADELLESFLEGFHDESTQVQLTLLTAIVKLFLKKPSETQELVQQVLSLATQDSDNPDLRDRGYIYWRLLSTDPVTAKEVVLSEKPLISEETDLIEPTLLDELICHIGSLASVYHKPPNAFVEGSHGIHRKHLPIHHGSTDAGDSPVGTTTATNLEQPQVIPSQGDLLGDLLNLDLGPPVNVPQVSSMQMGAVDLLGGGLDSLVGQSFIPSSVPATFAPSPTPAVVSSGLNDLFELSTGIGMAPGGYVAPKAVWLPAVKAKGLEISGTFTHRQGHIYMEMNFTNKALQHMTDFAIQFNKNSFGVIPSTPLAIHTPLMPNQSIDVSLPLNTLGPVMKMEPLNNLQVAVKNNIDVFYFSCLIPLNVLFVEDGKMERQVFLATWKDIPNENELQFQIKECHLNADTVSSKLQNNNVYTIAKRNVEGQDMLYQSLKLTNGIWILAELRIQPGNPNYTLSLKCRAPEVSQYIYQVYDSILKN
Chain of ATP-binding cassette sub-family B member 6 (Homo sapiens) (Q9NP58 whole entry, looked up): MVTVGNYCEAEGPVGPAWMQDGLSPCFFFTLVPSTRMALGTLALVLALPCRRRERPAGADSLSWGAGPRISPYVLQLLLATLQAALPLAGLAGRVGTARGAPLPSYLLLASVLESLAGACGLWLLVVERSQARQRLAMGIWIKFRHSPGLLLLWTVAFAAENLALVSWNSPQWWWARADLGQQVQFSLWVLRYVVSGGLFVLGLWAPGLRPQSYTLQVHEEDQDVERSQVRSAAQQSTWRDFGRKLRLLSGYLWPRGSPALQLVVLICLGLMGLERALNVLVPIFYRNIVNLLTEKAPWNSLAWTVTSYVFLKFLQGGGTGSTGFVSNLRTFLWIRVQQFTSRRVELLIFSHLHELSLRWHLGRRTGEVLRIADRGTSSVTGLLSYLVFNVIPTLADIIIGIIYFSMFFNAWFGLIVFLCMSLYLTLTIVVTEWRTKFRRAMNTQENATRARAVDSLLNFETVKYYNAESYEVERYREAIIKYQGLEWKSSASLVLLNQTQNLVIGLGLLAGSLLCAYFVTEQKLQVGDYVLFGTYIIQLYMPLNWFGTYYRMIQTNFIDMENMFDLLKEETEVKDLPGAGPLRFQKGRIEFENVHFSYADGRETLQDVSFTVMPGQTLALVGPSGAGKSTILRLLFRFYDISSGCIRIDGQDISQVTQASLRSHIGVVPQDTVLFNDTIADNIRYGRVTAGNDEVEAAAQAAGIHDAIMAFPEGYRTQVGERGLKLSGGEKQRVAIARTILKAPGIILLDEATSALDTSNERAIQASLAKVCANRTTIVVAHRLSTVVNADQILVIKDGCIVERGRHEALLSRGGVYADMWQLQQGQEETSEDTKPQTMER

Consider `O=c1n(CCCN2CCN(c3cccc(Cl)c3)CC2)nc2ccccn12`, for which, in assay [1], the percent of DMSO control GFP was 91.5% (inactive). Besides, the GFP response vs DMSO is 112% (inactive) in [2] and 75.9% (inactive) in assay [4]. Moreover, the percent response of DMSO control in [3] is 106% (inactive). The GFP response, % of DMSO in assay [5] was 92.4% (inactive). The compound further displayed a double positive events in assay [6] of 69.6%. Also, the inhibition in assay [7] is 1.61% (inactive); in assay [11] it was -2.13% (inactive); in [15], 11% (inactive). Also, the superoxide response (% of plate) in assay [8] is 102% (inactive). In addition, the aptamer binding inhibition in [9] is 2% (inactive). In addition, the figures for the response in [10] and in assay [12] were 2.3% (inactive) and 1.41% (inactive), respectively. Further, the binding (% of control) in assay [13] was 102% (inactive). The efflux inhibition (fraction of control) in [14] was -0.2 (inactive). For the same compound, the differentiation response in assay [16] is 5.73% (inactive).

With `CC[C@H]1OC(=O)[C@H](C)[C@@H](O[C@H]2C[C@@](C)(OC)[C@@H](O)[C@H](C)O2)[C@H](C)[C@@H](O[C@@H]2O[C@H](C)C[C@H](N(C)C)[C@H]2O)[C@](C)(O)C[C@@H](C)[C@@H]2N[C@@H](COCCOC)O[C@H]([C@H]2C)[C@]1(C)O`, the percent of DMSO control GFP in assay [1] was 95% (inactive). Also, the values for the GFP response vs DMSO in [2] and in assay [4] were 130% (inactive) and 79.2% (inactive), respectively. The percent response of DMSO control in assay [3] was 95.2% (inactive). This compound also gave a double positive events in assay [6] of 63.9%. Moreover, the vesicle binding response in assay [6] is 137% (inactive). In addition, the inhibition is 6.46% (inactive) in assay [7], -5.27% (inactive) in assay [11] and 8% (inactive) in assay [15]. Also, the superoxide response (% of plate) in assay [8] was 106% (inactive). The aptamer binding inhibition in assay [9] was 29% (inactive). Moreover, the response was -13.2% (inactive) in assay [10] and 32.7% (active) in assay [12]. Also, the binding (% of control) in [13] was 103% (inactive). The efflux inhibition (fraction of control) in assay [14] is -0.31 (inactive). Moreover, in assay [16], the differentiation response is -4.91% (inactive).

For `C[C@]12CCC(=O)C=C1CC[C@@H]1[C@@H]2C(=O)C[C@@]2(C)[C@H]1CC[C@]2(O)C(=O)CO`, the percent of DMSO control GFP in [1] is 89.8% (inactive). Moreover, the GFP response vs DMSO was 125% (inactive) in assay [2]; 88% (inactive) in assay [4]; 97% (inactive) in assay [17]; 97.3% in assay [17] (setting [21]); 98.1% in assay [17] (setting [22]); 102% (inactive) in [19]. In assay [3], the percent response of DMSO control is 108% (inactive). Moreover, the results for the GFP response relative to DMSO in assay [18], in [18] (measured here: daughter cell gate response) and in assay [18] (measured here: mother cell gate response) were 96.5% (inactive), 99.3% and 94.6%, respectively. For the same compound, the GFP response, % of DMSO was 99.3% (inactive) in [20], 100% in assay [20] (setting [21]) and 99.1% in assay [20] (setting [22]). This compound registered a double positive events in [6] of 61.9%. In assay [6], the vesicle binding response was 136% (inactive). The results for the inhibition in [7], in assay [11] and in [15] were 14.2% (inactive), -9.52% (inactive) and 14% (inactive), respectively. For the same compound, in [8], the superoxide response (% of plate) is 94.9% (inactive). Also, the aptamer binding inhibition in assay [9] is 4% (inactive). For the same compound, the response in assay [10] was -5.55% (inactive); in [12] it was 1.03% (inactive). Further, the binding (% of control) in assay [13] was 101% (inactive). Moreover, the efflux inhibition (fraction of control) in assay [14] is 0.3 (inactive). In [16], the differentiation response is 14.7% (inactive).

As for `CC1(C)C2CCC1(C)C(OCC[N+](C)(C)CC(=O)OC1CCCCC1)C2` (stereo not given), in assay [1], the percent of DMSO control GFP was 88% (inactive). Further, the GFP response vs DMSO in assay [2] was 104% (inactive); in [4] it was 78.1% (inactive). Besides, the percent response of DMSO control in assay [3] was 104% (inactive). The compound further yielded a double positive events in [6] of 70%. Further, the vesicle binding response in assay [6] is 196% (inactive). Also, the inhibition in [7] was 12.3% (inactive); in assay [11] it was -2.94% (inactive); in assay [15] it was 6% (inactive). For the same compound, the superoxide response (% of plate) in assay [8] is 95.2% (inactive). Besides, in [9], the aptamer binding inhibition was -4% (inactive). The response in assay [10] is -4.15% (inactive); in assay [12] it was 3.18% (inactive). Moreover, the binding (% of control) in assay [13] is 109% (inactive). For the same compound, the efflux inhibition (fraction of control) in [14] was -0.06 (inactive). For the same compound, the differentiation response in assay [16] was -5.73% (inactive).

With `Cc1cc(C(C)(C)C)cc(C)c1CC1=NCCN1`, the percent of DMSO control GFP in [1] is 93.7% (inactive). In addition, the GFP response vs DMSO was 133% (inactive) in assay [2] and 77.6% (inactive) in [4]. The percent response of DMSO control in assay [3] is 96.6% (inactive). The compound further yielded a double positive events in assay [6] of 62.8%. Also, the vesicle binding response in assay [6] is 214% (inactive). For the same compound, the inhibition is 18.1% (inactive) in assay [7], 5.97% (inactive) in assay [11] and 10% (inactive) in [15]. Moreover, the superoxide response (% of plate) in [8] is 104% (inactive). In addition, the aptamer binding inhibition in assay [9] is 1% (inactive). Besides, the response in assay [10] is -5.36% (inactive); in assay [12], -7.49% (inactive). In [13], the binding (% of control) was 98.5% (inactive). In addition, the efflux inhibition (fraction of control) in assay [14] was 0.12 (inactive). For the same compound, the differentiation response in [16] was 2.46% (inactive).

As usually defined, the inhibition is the change of the read-out against control, counted positive when it falls.
